In ChEMBL document CHEMBL2218924, “A broad activity screen in support of a chemogenomic map for kinase signalling research and drug discovery” (Biochem J, 2013) one finds residual activity data, which are given here for one compound.

Assay [1] has as its target T1, Ephrin type-A receptor 3 (Homo sapiens) (UniProt P29320).
T1 sequence (whole entry): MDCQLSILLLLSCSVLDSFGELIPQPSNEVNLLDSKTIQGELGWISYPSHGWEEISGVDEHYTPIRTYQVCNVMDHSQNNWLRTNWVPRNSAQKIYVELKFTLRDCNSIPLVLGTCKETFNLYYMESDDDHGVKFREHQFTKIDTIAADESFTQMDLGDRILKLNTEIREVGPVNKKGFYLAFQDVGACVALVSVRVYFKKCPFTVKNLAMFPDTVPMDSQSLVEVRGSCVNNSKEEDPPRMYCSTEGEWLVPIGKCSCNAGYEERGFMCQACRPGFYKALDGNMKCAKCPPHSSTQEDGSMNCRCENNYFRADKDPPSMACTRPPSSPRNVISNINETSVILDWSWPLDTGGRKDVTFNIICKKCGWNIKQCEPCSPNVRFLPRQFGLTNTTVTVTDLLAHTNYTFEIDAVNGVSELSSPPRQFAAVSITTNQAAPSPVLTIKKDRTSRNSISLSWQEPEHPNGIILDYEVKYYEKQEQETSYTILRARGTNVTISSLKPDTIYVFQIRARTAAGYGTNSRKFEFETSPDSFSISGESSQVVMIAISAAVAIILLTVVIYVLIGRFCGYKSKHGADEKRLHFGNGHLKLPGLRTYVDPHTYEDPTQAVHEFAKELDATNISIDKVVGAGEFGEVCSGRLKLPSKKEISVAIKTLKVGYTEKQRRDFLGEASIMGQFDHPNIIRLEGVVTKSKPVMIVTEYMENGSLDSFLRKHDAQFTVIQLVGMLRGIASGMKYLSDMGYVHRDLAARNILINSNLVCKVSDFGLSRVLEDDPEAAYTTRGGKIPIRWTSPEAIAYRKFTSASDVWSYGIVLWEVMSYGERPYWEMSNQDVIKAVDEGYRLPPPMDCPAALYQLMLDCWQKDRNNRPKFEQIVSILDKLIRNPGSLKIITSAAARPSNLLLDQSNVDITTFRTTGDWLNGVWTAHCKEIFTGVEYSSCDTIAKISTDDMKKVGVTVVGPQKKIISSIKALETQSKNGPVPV
The note with it: at 10 µM.

For assay [2], the target named is Ephrin type-A receptor 4 (Homo sapiens) (UniProt P54764). The note with it: at 1 µM.
The target is the same in assay [3]. The note with it: at 10 µM.
Assay [4] deals with Ephrin type-A receptor 5 (Homo sapiens) (UniProt P54756). To be noted: at 10 µM.
In assay [5] the target is Ephrin type-A receptor 7 (Homo sapiens) (UniProt Q15375). The note with it: at 10 µM.
Assay [6] deals with T2, Ephrin type-B receptor 3 (Homo sapiens) (UniProt P54753).
T2 sequence (whole entry): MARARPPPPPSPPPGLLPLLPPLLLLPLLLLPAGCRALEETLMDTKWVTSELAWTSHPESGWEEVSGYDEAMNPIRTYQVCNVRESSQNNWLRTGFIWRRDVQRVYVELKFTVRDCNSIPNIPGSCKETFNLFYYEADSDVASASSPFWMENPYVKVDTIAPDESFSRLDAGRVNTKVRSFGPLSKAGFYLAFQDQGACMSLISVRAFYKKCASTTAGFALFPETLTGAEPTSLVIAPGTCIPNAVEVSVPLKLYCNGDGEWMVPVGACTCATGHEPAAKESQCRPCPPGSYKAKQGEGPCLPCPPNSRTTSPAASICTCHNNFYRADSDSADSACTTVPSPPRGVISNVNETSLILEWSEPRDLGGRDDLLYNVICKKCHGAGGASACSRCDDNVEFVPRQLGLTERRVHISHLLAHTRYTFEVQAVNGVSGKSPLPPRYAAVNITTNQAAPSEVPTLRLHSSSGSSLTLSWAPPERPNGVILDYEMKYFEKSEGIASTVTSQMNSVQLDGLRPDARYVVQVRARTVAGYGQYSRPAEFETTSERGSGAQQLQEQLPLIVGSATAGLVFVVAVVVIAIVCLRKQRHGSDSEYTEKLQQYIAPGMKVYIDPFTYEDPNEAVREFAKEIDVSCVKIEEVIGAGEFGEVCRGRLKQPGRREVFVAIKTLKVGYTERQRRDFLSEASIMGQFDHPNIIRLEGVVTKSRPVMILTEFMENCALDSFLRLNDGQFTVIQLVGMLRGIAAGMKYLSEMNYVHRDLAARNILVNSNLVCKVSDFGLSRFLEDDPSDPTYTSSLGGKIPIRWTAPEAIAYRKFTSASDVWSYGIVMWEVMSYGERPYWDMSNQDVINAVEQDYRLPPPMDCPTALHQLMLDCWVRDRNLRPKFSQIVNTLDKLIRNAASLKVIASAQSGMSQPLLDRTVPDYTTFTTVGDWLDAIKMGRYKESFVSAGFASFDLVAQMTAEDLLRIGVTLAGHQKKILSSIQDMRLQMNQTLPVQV
To be noted: at 10 µM.

Assay [7] deals with T3, Ephrin type-B receptor 4 (Homo sapiens) (UniProt P54760).
T3 sequence (whole entry): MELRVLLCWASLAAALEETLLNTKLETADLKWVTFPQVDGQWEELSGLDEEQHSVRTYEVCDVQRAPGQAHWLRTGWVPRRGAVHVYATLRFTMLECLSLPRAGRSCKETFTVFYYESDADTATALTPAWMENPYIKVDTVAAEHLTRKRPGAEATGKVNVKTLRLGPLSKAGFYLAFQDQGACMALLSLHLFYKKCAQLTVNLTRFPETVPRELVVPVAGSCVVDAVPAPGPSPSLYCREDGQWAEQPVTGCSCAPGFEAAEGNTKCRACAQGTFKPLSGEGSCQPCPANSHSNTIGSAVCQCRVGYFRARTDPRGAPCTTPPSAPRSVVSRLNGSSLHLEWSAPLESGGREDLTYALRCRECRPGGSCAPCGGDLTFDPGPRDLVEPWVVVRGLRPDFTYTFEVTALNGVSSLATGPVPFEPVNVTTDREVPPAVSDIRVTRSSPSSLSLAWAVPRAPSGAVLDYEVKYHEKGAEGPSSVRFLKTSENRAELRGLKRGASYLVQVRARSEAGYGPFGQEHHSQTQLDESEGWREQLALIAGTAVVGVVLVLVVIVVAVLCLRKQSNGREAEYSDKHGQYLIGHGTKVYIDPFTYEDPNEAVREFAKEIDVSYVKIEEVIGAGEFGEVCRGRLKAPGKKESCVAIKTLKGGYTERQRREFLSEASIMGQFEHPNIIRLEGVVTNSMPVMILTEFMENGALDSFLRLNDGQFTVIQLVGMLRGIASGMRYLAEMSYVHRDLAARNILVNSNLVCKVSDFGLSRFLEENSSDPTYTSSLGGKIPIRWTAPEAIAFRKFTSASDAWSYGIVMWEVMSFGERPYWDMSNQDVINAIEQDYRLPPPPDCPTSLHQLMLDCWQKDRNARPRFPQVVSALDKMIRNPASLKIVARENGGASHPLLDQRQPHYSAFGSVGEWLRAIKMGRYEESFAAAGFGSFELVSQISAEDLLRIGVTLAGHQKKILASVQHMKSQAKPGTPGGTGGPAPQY
The note with it: at 1 µM.

The target of assay [8] is T3, Ephrin type-B receptor 4 (Homo sapiens). The note with it: at 10 µM.
The target of assay [9] is Receptor tyrosine-protein kinase erbB-4 (Homo sapiens) (UniProt Q15303). The note with it: at 10 µM.
Chain of Receptor tyrosine-protein kinase erbB-4 (Homo sapiens) (Q15303 whole entry): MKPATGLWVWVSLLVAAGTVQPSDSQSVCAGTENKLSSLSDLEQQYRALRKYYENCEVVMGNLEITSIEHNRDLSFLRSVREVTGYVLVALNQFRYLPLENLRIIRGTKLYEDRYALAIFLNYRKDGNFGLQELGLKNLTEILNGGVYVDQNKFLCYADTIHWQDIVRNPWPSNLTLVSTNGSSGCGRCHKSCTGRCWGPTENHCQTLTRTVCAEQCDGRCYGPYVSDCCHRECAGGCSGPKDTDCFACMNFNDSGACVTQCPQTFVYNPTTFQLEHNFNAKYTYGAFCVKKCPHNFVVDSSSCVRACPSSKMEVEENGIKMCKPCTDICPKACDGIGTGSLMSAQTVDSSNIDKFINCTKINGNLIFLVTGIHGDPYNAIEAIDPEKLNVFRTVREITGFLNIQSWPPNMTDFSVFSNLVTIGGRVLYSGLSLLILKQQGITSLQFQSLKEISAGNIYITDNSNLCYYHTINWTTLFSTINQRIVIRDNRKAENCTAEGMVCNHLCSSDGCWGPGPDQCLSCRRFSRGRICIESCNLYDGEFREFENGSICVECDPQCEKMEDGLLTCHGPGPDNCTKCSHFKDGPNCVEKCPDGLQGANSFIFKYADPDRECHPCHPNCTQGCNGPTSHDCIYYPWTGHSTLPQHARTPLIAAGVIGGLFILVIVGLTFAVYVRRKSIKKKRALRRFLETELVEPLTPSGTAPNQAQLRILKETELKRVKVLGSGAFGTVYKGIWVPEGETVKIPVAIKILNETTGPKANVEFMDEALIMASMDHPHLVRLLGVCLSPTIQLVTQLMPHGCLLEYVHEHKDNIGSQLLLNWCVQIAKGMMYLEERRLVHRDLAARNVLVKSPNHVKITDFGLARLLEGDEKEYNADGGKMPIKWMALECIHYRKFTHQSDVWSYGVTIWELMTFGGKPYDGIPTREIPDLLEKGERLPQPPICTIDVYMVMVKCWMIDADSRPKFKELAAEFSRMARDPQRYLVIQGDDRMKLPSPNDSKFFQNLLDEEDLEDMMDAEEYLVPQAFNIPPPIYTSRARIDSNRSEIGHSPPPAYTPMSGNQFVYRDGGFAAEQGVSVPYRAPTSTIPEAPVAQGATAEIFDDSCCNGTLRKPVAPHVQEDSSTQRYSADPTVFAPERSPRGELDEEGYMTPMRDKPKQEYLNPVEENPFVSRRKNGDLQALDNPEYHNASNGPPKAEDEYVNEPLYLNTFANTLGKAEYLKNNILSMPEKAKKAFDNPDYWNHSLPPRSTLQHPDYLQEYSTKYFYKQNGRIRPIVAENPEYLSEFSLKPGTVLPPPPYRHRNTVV

Chain of Ephrin type-A receptor 4 (Homo sapiens) (P54764 whole entry): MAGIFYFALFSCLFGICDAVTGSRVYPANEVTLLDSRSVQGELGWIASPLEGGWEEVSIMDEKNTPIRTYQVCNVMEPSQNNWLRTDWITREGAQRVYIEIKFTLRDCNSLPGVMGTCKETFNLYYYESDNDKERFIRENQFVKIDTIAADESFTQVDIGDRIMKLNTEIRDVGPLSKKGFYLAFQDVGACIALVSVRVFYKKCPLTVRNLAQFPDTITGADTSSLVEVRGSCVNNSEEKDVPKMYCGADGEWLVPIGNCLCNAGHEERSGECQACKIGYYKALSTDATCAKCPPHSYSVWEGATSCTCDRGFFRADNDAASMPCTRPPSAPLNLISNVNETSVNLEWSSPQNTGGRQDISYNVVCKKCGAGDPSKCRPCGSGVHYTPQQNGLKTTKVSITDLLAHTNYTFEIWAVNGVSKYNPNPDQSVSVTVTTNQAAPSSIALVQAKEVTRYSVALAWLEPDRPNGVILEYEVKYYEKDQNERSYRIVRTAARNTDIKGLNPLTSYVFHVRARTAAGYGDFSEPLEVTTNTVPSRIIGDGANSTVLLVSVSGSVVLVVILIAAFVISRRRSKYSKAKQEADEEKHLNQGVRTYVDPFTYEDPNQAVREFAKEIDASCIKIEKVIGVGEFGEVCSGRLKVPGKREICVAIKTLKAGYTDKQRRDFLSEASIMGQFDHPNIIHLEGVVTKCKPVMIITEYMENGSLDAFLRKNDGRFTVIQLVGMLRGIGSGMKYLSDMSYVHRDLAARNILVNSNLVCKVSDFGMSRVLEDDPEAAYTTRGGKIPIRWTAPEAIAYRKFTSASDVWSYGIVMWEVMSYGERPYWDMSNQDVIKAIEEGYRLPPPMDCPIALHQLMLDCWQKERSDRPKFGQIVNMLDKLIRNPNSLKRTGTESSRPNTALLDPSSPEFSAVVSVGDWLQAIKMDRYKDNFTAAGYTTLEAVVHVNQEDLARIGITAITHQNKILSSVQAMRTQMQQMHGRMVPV
Chain of Ephrin type-A receptor 5 (Homo sapiens) (P54756 whole entry): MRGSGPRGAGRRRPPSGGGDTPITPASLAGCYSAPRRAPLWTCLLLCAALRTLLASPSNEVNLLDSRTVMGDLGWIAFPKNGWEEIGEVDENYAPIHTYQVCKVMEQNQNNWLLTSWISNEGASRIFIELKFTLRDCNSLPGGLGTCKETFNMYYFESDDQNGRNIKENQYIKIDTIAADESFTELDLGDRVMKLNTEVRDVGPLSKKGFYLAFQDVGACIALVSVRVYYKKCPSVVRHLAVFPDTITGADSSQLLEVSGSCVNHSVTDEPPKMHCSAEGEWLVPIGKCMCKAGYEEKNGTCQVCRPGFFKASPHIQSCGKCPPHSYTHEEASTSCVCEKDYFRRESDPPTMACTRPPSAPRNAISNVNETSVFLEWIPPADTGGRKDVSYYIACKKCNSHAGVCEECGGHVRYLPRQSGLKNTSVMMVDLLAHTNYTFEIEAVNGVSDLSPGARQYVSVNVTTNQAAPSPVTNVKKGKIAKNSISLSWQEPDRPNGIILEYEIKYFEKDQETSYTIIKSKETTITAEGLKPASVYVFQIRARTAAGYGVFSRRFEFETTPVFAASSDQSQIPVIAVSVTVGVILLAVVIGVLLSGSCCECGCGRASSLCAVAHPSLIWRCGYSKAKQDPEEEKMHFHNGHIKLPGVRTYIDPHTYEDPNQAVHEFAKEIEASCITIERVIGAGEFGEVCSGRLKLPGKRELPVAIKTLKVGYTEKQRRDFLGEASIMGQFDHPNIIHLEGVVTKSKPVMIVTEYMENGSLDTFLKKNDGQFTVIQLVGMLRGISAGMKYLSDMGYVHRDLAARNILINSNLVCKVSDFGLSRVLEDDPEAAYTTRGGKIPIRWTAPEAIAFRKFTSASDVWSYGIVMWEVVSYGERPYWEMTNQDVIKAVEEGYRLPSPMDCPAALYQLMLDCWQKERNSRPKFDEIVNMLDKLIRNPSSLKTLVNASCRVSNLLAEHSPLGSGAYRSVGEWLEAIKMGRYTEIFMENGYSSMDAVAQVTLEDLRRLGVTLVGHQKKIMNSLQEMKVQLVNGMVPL
Chain of Ephrin type-A receptor 7 (Homo sapiens) (Q15375 28-998 limits assumed): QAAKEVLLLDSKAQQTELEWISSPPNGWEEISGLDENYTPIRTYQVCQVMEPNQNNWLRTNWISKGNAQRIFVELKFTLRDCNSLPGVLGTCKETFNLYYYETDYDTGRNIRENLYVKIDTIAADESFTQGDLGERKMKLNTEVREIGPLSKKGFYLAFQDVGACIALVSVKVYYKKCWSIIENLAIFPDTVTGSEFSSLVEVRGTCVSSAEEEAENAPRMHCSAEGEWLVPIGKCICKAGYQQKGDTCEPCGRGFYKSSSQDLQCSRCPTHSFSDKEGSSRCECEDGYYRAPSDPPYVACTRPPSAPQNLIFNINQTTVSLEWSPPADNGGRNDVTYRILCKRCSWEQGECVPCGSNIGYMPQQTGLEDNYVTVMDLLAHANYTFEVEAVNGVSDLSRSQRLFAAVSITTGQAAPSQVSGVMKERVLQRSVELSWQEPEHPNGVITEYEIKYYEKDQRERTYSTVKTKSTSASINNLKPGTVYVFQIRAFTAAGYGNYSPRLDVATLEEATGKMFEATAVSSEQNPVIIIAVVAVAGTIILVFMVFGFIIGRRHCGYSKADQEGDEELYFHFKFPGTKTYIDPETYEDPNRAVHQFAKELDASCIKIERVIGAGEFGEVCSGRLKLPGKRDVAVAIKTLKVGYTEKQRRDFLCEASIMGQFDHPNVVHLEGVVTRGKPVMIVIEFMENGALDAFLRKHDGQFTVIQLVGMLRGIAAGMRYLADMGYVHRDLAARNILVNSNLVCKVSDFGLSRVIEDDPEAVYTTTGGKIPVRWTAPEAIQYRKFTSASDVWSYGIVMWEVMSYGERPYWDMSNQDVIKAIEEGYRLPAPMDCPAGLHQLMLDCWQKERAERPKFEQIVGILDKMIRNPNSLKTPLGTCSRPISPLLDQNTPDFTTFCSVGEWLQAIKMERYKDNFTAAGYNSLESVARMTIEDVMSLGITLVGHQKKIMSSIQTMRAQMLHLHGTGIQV

For the compound `CSc1nc(-c2ccc(F)cc2)c(-c2ccnc(NC(C)c3ccccc3)c2)[nH]1` (centres undefined), the residual activity was 97% in [1]; 102% in assay [2]; 91% in assay [3]; 97% in [4]; 95% in assay [5]; 80% in [6]. The residual activity in [7] was 99%; in assay [8], 88%; in assay [9], 85%.

A word on the residual activity: it is the signal under treatment as a percentage of the control signal.
